Laboratory results from ChEMBL document CHEMBL4513216, “Probing the Open Global Health Chemical Diversity Library for Multistage-Active Starting Points for Next-Generation Antimalarials” (ACS Infect Dis, 2020).
Among all 69,000 compounds or so, about 8,600 (12%) showed an effect of 50% or more. The sample as a whole holds a higher share of strong results than the screen did.

These compounds were tested on Plasmodium berghei (assay: Screen against P. berghei liver stage (PbLuc), transformed with Luciferase, at 10uM). Settings: tested at 10 uM.
Format: functional, HepG2

Row | Compound | INHIBITION
1 | CN(C)C(=O)N1CCC2(CC1)CN(CC1CC1)CC21CCNC1=O (configuration not stated) | -63.9%
2 | CCn1ncc2c(C(F)F)cc(-c3ccn(C)n3)nc21 | 8.05%
3 | CCS(=O)(=O)CC(=O)N1CCCC1c1noc(C2CC2)n1 (configuration not stated) | 13.9%
4 | NC(=O)NC(=O)CNC1(c2ccc(Cl)cc2)CCC1 | -24.2%
5 | CCn1ncc2c1C(COCC1CC1)CN(C(=O)c1ccncn1)C2 (configuration not stated) | 26.4%
6 | CN(C)[C@@H]1CCN(C(=O)c2ccsc2)[C@H]1Cc1cccnc1 | 38.1%
7 | COC(=O)[C@@H]1Cc2[nH]cnc2CN1Cc1cc2ccccc2o1 | 56.8%
8 | CC(C)CN1C(=O)CO[C@@H]2CN(C(=O)[C@H]3CCCO3)C[C@H]21 | 36.4%
9 | CS(=O)(=O)N1CCN(C(=O)c2cnn3c2OCCC3)CC1 | 31.6%
10 | CCn1c(CC2CCN(S(=O)(=O)c3cccs3)CC2)nn(C)c1=O | 41.5%
11 | O=C(Cn1cnc2sccc2c1=O)NCCc1nnc2ccccn12 | 46.4%
12 | Cc1ccc(C(=O)NCc2ccc(N3CCCC(C(N)=O)C3)cc2)o1 (configuration not stated) | 29.7%
13 | CCOC(=O)c1sc2ccsc2c1CNC(=O)CC | 57.2%
14 | Fc1ccc(NC2CCCN(Cc3ccncc3)C2)cc1 (configuration not stated) | -10.6%
15 | Cc1ccc(C(CNCc2cnn(C(C)C)c2)N2CCOCC2)s1 (configuration not stated) | -48.2%
16 | CC(C)CN1C(=O)CO[C@@H]2CN(C(=O)C3CCOCC3)C[C@H]21 | 11.3%
17 | FC(F)(F)c1cccc(N2CCC(NCc3cccnc3)CC2)c1 | 71.2%
18 | CCC(C(=O)Nc1ccc2nc(C)oc2c1)N1CCCC1=O (configuration not stated) | 71.2%
19 | CCOc1ccccc1CNC(=O)N1CCC(Cc2cnn(C)c2)C1 (configuration not stated) | -12.45%
20 | Cc1ccc(NC(=O)c2n[nH]c(-n3cnnc3)n2)cc1 | -5.59%
21 | CCOC(=O)c1sc2ccsc2c1CNC(=O)C(C)(C)C#N | 20.6%
22 | Cc1cc(O)nc(C2CCCN(CCO)C2)n1 (configuration not stated) | -0.232%
23 | Cc1cc(C)cc(OCCNC(=O)C(C)Sc2nncn2C)c1 (configuration not stated) | 53.6%
24 | COc1ccc(C(=O)C2CCCN(Cc3ccon3)C2)c(OC)c1 (configuration not stated) | 47.7%
25 | CCOc1ccc2c(c1)C=C(C(=O)NC(C)Cn1cccn1)CO2 (configuration not stated) | 2.91%
26 | Fc1cnc(N2CCC3(CC2)CN(Cc2cccs2)CCO3)nc1 | 60.3%

Row | Compound | INHIBITION
27 | CN(C)c1cc(CNC(=O)NCC2(C)CCCS2)ccn1 (configuration not stated) | -15.5%
28 | CCc1nc(CN2CCCN(C(=O)c3c(C)noc3C)CC2)cs1 | 28.7%
29 | CCN(CC)CCCNC(=O)Nc1c(C)cccc1C(C)C | 7.3%
30 | CC(C)CCS(=O)(=O)N1CCCC(c2nncn2C(C)C)C1 (configuration not stated) | 44.9%
31 | O=C(CCN1CCCC1=O)Nc1cnn(-c2ccccc2Cl)c1 | -46.4%
32 | COCC1CN(c2ccc3c(Cl)ccnc3c2F)CCO1 (configuration not stated) | 84.2%
33 | Cc1nc(C)n(C2CCCN(C(=O)Cc3cn4ccccc4n3)C2)n1 (configuration not stated) | 25.4%
34 | Cc1ccc(CN2CCCn3cnc(COCC4CC4)c3C2)o1 | -49.1%
35 | CCc1noc(CCC(=O)N2CCC(c3ccn[nH]3)C2)n1 (configuration not stated) | 10.97%
36 | CCc1nccn1C1CCCN(C(=O)c2ccc3nnc(C)n3c2)C1 (configuration not stated) | -6.44%
37 | NC(=O)NC(CC(=O)NCCc1cccc(F)c1)c1ccccc1 (configuration not stated) | 20.5%
38 | COCC(=O)N1CCC(=O)N(C2CCCC2)Cc2cc(F)ccc21 | -13.3%
39 | CN1CCC(NC(=O)CC2CN(Cc3ccccc3)CCO2)CC1 (configuration not stated) | 9.41%
40 | O=C(c1ccno1)N1CCC2(CC1)C(=O)N(CC1CC1)c1ccccc12 | 25.7%
41 | Cc1cc(NC(=O)CCn2cncn2)no1 | 44.3%
42 | CC1CCCN(c2nccn3c(=O)[nH]nc23)C1 (configuration not stated) | 17.6%
43 | CCOC(=O)Cn1c(=O)c(OCC)nc2cnccc21 | 42.6%
44 | Cc1n[nH]cc1CNC1CCN(c2cccc(C(F)(F)F)c2)CC1 | 78.6%
45 | Cc1cccc(-n2c(C)cc(C(=O)N3CCn4c(C)nnc4C3)c2C)c1 | 35.3%
46 | COC(=O)c1sccc1S(=O)(=O)N1CCc2c(ncnc2N(C)C)C1 | 58.1%
47 | CC(C)CN1C(=O)CO[C@@H]2CN(C(=O)CC(F)(F)F)C[C@H]21 | 54.1%
48 | Cc1cc(CN2C[C@@H]3CC[C@H]2CN(C2Cc4ccccc4C2)C3)on1 | 64.5%
49 | O=C(c1cc(F)ccc1O)N1CCN(C2CCOCC2)CC1 | 3.84%
50 | CC(C)(C)c1ncc(C(=O)NCCNS(C)(=O)=O)s1 | -33.9%
51 | Cc1cc(CN2CCN(C(=O)NCc3ccco3)CC2)no1 | 31.2%
52 | CC(C)CN1C(=O)CO[C@@H]2CN(C(=O)N(C)C)C[C@H]21 | 29%

Row | Compound | INHIBITION
53 | O=C(NCC(O)c1ccoc1)Nc1cccs1 (configuration not stated) | 19.8%
54 | COc1ccc(F)cc1C(=O)C1CCCN(Cc2ccc(C)s2)C1 (configuration not stated) | 43.9%
55 | CC(C)NC(=O)c1cccc(NC(=O)CCCc2nc(C(C)C)no2)c1 | -8.87%
56 | O=C1NCCO[C@H]2CN(C(=O)Cc3ccco3)CC[C@@H]12 | -2.26%
57 | CCOC(=O)c1sc2ccsc2c1CNC(=O)CCOC | 61.6%
58 | CCCOc1ccc2c(c1)OCC(C(=O)NC(C)Cn1cccn1)=C2 (configuration not stated) | 30.9%
59 | CCCS(=O)(=O)N1CCN(c2ccc3nnc(CC)n3n2)CC1 | -37.2%
60 | O=C(O)c1cnc(N2CCC(O)CC2)nc1COc1cccc(F)c1 | 6.67%
61 | Cc1cncc(C2CCN(Cc3ccncc3)CC2)n1 | 23.3545%
62 | Cc1csc(CCNC(=O)C2CCOC2)n1 (configuration not stated) | 8.08%
63 | CC(C)CCN1C[C@H]2CCN(C(=O)NC3CCCC3)CC[C@H]2S1(=O)=O | 37.1%
64 | CCN1CCC2(C1)CN(S(=O)(=O)c1cn(C)cn1)C2 | 65.7%
65 | Cc1nnc(CN2C[C@@H]3CC[C@H]2CN(C2Cc4ccccc4C2)C3)o1 | 66.1%
66 | CN(C)S(=O)(=O)NCC1(c2ccccc2Br)CC1 | 46.6%
67 | O=C(CN1CCN(CC(O)C2CC2)CC1)NCc1ccccc1 (configuration not stated) | -24.6%
68 | Cn1cnc(S(=O)(=O)N2CCN(CC3CC3)c3ncccc3C2)c1 | -22.1%
69 | CC(C)CN1C(=O)CO[C@@H]2CN(C(=O)NC(C)C)C[C@H]21 | 70.4%
70 | Cc1ccc(-c2nnc(CN3CCCCC3Cn3cncn3)o2)cc1 (configuration not stated) | -29.8%
71 | CCc1nc(CCNC(=O)C2CCOC2)sc1C (configuration not stated) | 56.8%
72 | O=C(NCc1ccco1)N1CCC(n2ccc(C(F)(F)F)n2)CC1 | 57.7%
73 | COc1ccc(C(=O)C2CCCN(CCCn3cccn3)C2)c(OC)c1 (configuration not stated) | 25.4%
74 | CCOC1COC2(CCN(Cc3ccc4c(c3)OCO4)CC2)C1 (configuration not stated) | 24.9%
75 | Cc1ccc(CN(C)c2nccc(-c3cn(C)nc3C)n2)o1 | 50.7%
76 | CN(C)C(C(=O)N1CCC(c2ncc[nH]2)CC1)c1ccc2c(c1)OCO2 (configuration not stated) | 14.3%
77 | CCN(Cc1cnn(C)c1)C[C@H]1CC[C@@H](Cc2cccc(CN)c2)O1 | 15.1%
78 | CCc1noc(CN2CCC(c3ccnn3CCO)CC2)n1 | -19.4%

Row | Compound | INHIBITION
79 | Nc1cc(N2CCCC(CO)(Cc3ccccc3F)C2)nc(N)n1 (configuration not stated) | 75.1%
80 | Cc1cccc(-n2ncc(C(=O)N3CCn4c(C)nnc4C3)c2C)c1 | 60.6%
81 | CNS(=O)(=O)CC(=O)N1CCCc2cc(C(C)C)ccc21 | 39.7%
82 | CCOC(=O)[C@]12CCCN(Cc3nccs3)C[C@H]1CN(C(C)=O)C2 | -1.64%
83 | Nc1ncc(CN2CCC(O)(c3ccccc3F)CC2)cn1 | 31.5%
84 | FC(F)(F)c1cc(C2CCCN(Cc3cccnc3)C2)n[nH]1 (configuration not stated) | 35%
85 | CN(C)C(CNC(=O)OCC(F)(F)F)c1ccsc1 (configuration not stated) | 44.3%
86 | CC(=O)N1CC2(CCN(c3ccc4ccccc4n3)CC2)CC1C(=O)O (configuration not stated) | 44%
87 | O=C(C1CCOC1)N1CCN(CCn2cccn2)c2ncccc2C1 (configuration not stated) | 11.3%
88 | Cc1ccc(F)c2c1CCCN2Cc1cc(=O)n(C)c(=O)n1C | 38.8%
89 | CC1(C)CN(C(=O)Nc2cc(C(F)(F)F)c[nH]c2=O)CCO1 | 4.97%
90 | Cc1cncc(C(=O)N2CCO[C@H]3[C@H](OCCN(C)C)CC[C@@H]32)c1 | 14.5%
91 | CN(C)c1ncc2c(n1)C1(CCN(Cc3ccccc3F)C1)COC2 (configuration not stated) | 23.6%
92 | C[C@@H](NC(=O)c1cccs1)c1onc(-c2cccnc2)c1C(=O)O | -20.8%
93 | CC(C)c1nc(C2CCCN2C(=O)c2ccc3nncn3c2)no1 (configuration not stated) | 5.11%
94 | C[C@@H]1CN(CCOc2ccc(Cl)cc2)CC[C@@]1(O)C1CCOCC1 | -17.8%
95 | COC(=O)c1ccc(Cn2cnc(C#N)n2)cc1 | 6.23%
96 | Cc1cc(C)cc(OCCN(C)C(=O)NC(C)c2nncn2C)c1 (configuration not stated) | 21.5%
97 | CC(C)c1ccc(NC2CCCN(Cc3ccncc3)C2)cc1 (configuration not stated) | 70.3%
98 | Cc1nn(C)cc1-c1ccnc(N(C)Cc2cccs2)n1 | 35.5%
99 | COc1ccc(C(=O)C2CCCN(Cc3ccncc3)C2)cc1OC (configuration not stated) | 63%
100 | COc1cccc2cc(CNC(=O)N3CCOC(C)(C)C3)oc12 | 33.8%
101 | COCC(=O)Nc1ccc(Oc2ccsc2C(=O)O)cc1 | 49.1%
102 | Cn1nccc1-c1cnc2n1CCNC21CCN(C(=O)C2(C)CC2)CC1 | 13.1%
